# RGS7-Gao: regulators of human RGS7-Galphao interaction; P09471; Multiplexed bead flow cytometry, RGS7-Galphao binding; actives lie on both sides; binding response (% of control), % at 10 µM; actives 0.35% (n = 220,000); AID 1439; in the data active means binding response below about 49% or above about 150%; inconclusive means no clear call, values can overlap the other calls; inactive means in between;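 further: fluorescent Galphao held in activated GDP-AlF4 state binding bead-coupled RGS7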
# Target sequence (P09471 whole entry, looked up): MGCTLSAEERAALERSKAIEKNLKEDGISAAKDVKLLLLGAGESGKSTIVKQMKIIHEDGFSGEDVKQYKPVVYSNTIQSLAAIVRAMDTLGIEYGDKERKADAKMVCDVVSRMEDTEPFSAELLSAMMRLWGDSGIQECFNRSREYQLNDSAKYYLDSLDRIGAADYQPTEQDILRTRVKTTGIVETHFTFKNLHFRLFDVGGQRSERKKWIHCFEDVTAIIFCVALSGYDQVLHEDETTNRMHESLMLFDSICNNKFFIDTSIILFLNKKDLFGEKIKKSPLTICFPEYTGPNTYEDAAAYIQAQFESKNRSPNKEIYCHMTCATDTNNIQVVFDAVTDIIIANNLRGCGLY
# RGS16-Gao: regulators of human RGS16-Galphao interaction. O15492+P09471. bead-based flow cytometry RGS16-Galphao binding, fluorescence; actives lie on both sides. binding response (% of control), % at 10 µM. actives 0.38% (n = 220,000);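 further: Galphao activated by GDP with aluminum fluoride before binding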
# Target sequence (O15492 whole entry, looked up): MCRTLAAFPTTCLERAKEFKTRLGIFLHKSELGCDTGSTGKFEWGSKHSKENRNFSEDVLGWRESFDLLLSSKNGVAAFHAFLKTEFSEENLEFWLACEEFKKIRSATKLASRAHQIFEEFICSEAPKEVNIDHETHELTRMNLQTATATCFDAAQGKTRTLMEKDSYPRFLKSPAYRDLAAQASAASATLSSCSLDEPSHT
# Target sequence (P09471 whole entry, looked up): as the sequence (P09471 whole entry, looked up) above
# GSH bead fluor: compound fluoresces at 488/530 nm on GSH beads; GSH beads flow cytometry, compound fluorescence 488/530 nm; hits give high values; fluorescence (KMESF) at 10 µM; actives 0.25% (n = 190,000); AID 1776; in the data active means fluorescence above about 89;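 further: glutathione beads carrying GST-tagged Bcl family fusion proteins plus one bare bead set; values are compound well signal with DMSO vehicle wells as background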
# RGS4-Gao reg: human RGS4-Galphao interaction regulation | P09471 | Multiplexed bead flow cytometry, RGS4-Galphao binding; actives lie on both sides | binding response (% of control), % at 10 µM | actives 0.33% (n = 220,000) | AID 1415; in the data active means binding response below about 49% or above about 150%; inactive means in between;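 further: fluorescent Galphao activated with aluminum fluoride binding bead-coupled RGS4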
# RGS8-Gao: human RGS8-Galphao interaction regulation. multiplexed bead flow cytometry, RGS8-Galphao binding; actives lie on both sides. response (percent of control binding), % at 10 µM. actives 0.34% (n = 220,000). AID 1423; in the data active means response below about 60% or above about 140%; inactive means in between;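 further: Galphao activated as the GDP aluminium fluoride complex binding bead-coupled RGS8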
# Avidin bead fluor: avidin bead compound fluorescence profile; Avidin beads, compound fluorescence 488/530 nm, flow cytometry; hits give high values; fluorescence (KMESF) at 10 µM; actives 0.38% (n = 220,000); AID 1775; in the data active means fluorescence above about 47
# RGS4-Gao HTS: regulators of human RGS4-Galphao interaction; multiplexed bead flow cytometry, RGS–Galpha-o binding; RGS4–Galpha-o binding response, % at 10 µM; actives 99% (n = 1,600); shares compounds with RGS16-Gao; AID 1504;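 further: fluorescently labeled Galpha-o bound to GDP with aluminium fluoride binding biotinylated RGS beads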
# Biotin-avidin: biotin-avidin bead binding disruption counter-screen. inhibition, % at 10 µM. shares compounds with RGS16-Gao. streptavidin beads, fluorescein-biotin binding, flow cytometry. 1,700 tested, under 10 active. AID 1783;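 active means inhibition above 50%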;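 further: median green fluorescence of gated singlet beads compared with DMSO control wells; 0% = DMSO wells and 100% = complete loss of bead fluorescence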
# RGS8-Gao confirm: RGS8-Galphao interaction regulation, single point confirmation; shares compounds with RGS16-Gao; bead-based flow cytometry RGS8-Galphao binding, fluorescence; actives lie on both sides; binding response (% of control), % at 10 µM; actives 3% (n = 1,700); AID 1836; in the data active means binding response below about 72% or above about 130%; inactive means in between;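 further: Galphao activated as GDP AlF4 complex before binding bead RGS8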
# RGS7-Gao confirm: confirmation of regulators of human RGS7-Galphao interaction. shares compounds with RGS16-Gao. bead-based flow cytometry RGS7-Galphao binding; actives lie on both sides. response (percent of control binding), % at 10 µM. actives 7.8% (n = 1,700). AID 1837; in the data active means response below about 75% or above about 130%; inactive means in between;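 further: fluorescent Galphao activated with GDP and aluminum fluoride binding bead-coupled RGS7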
# RGS16-Gao single: RGS16-Galphao interaction regulation, single point confirmation; shares compounds with RGS16-Gao; bead-based flow cytometry, RGS16-Galphao binding; actives lie on both sides; response (% of control binding), % at 10 µM; actives 4% (n = 1,700); AID 1838; in the data active means response below about 74% or above about 130%; inactive means in between;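 further: Galphao activated as the GDP aluminium fluoride complex binding bead-coupled RGS16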
# RGS4-Gao single: confirmation of regulators of human RGS4-Galphao interaction | binding response (% of control), % at 10 µM | shares compounds with RGS16-Gao | RGS4-Galphao binding, multiplexed bead flow cytometry; actives lie on both sides | actives 4% (n = 1,700); in the data active means binding response below about 74% or above about 130%; inactive means in between
# RGS19-Gao single: RGS19-Galphao interaction regulation, single point confirmation. bead-based flow cytometry RGS19-Galphao binding; actives lie on both sides. shares compounds with RGS16-Gao. response (percent of control binding), % at 10 µM. actives 5% (n = 1,700). AID 1841; in the data active means response below about 50% or above about 160%; inactive means in between;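 further: 100% = no compound control and 0% = blank background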
# Active calls of the source: *; ? = inconclusive; . = no result given; [ ] = remark or other dose. This is a sample that favours compounds with a hit; in the whole collection about 1.2% have one here. Unless noted, how the calls were made is not given here.
SMILES,RGS7-Gao,RGS16-Gao,GSH bead fluor,RGS4-Gao reg,RGS8-Gao,Avidin bead fluor,Biotin-avidin,RGS8-Gao confirm,RGS7-Gao confirm,RGS16-Gao single,RGS4-Gao single,RGS19-Gao single,others
CC1CCC2(CC1)NC(=S)N(c1ccccc1)N2 (configuration not stated),171*[activator],105,10,140,102,125*,0,94,94,92,95,98,RGS4-Gao HTS=140*
O=C(N=Nc1c(O)[nH]c2ccc(Br)cc12)c1cc(-c2cccc3ccccc23)n[nH]1,83,8.3*,9,89,67,9,-1,93,90,98,96,123,RGS4-Gao HTS=89*
Cn1c(-n2c(CCCN3C(=O)c4ccccc4C3=O)nc3ccccc3c2=O)nc2ccccc21,116,725,255*,180*[activator],118,42,-1,103,107,103,103,105,
Cc1[nH]c2ccccc2c1/C=N/NC(=O)CNC(=O)c1cccs1,?,106,.,89,98,9,.,.,.,.,.,.,
Cc1ccccc1-n1c(=O)c(C#N)cc2c(=O)n3ccccc3nc21,96,103,4,99,103,7,.,.,.,.,.,.,
CCN1CCN(C(=S)c2ccc(OCC(=O)NCc3ccccc3)cc2)CC1,154*[activator],83,9,101,90,8,0,97,112,97,101,101,RGS4-Gao HTS=101*
Cc1ccc(C(=O)CNc2ccc(Cl)cc2)cc1,107,104,12,103,103,8,.,.,.,.,.,.,
CCOC(=O)c1sc(-c2cccc(C(F)(F)F)c2)nc1O,?,96,.,97,75,7,0,100,94,100,98,90,
Cc1ccc(NC(=O)Nc2ccc(F)cc2F)c(OC(F)F)c1,101,108,25,101,104,9,.,.,.,.,.,.,
O=c1oc2ccccc2c(N2CCCCC2)c1[N+](=O)[O-],102,103,4,101,100,13,.,.,.,.,.,.,
CCCC12CN3CCN(CC(C3)/C1=N\NC(=O)c1ccccc1Cl)C2,103,102,21,102,103,10,.,.,.,.,.,.,
O=C(NNC(=O)C1COc2ccccc2O1)c1cccc([N+](=O)[O-])c1 (configuration not stated),110,97,12,99,97,19,.,.,.,.,.,.,
CCN=c1scc(C)n1/N=C/c1ccc(O)c(O)c1O,65,55,26,80,59*,4,1,67*,64*,64*,78,47*,RGS4-Gao HTS=80*
Cc1ccc2nc(-c3cccnc3)c(Nc3ccccc3C)n2c1,98,99,70,98,100,9,.,.,.,.,.,.,
CN(Cc1ccccc1Cl)C(=O)c1cnccc1C(F)(F)F,?,101,.,102,100,7,.,.,.,.,.,.,
COc1cc2c3c(c1OC)C1(C=CC(=O)C=C1)CC3N(C(=O)c1ccccc1)CC2 (configuration not stated),156*[activator],103,12,105,97,120*,.,.,.,.,.,.,RGS4-Gao HTS=105*
Cc1ccc(C)c(NCc2ccccc2CO)c1,92,64,21,99,88,6,.,.,.,.,.,.,
Cc1ccc([N+](=O)[O-])cc1NC(=O)Nc1cccc(F)c1,?,102,.,94,101,7,.,.,.,.,.,.,
CN(C)/C=N/c1c(C#N)cnn1-c1ccc(C(F)(F)F)cn1,70,-122*,23,61,70,9,4,105,83,102,90,64,RGS4-Gao HTS=61*
O=c1oc2c(O)c(O)cc3c(=O)oc4c(O)c(O)cc1c4c23,31*,80,11,51,54*,1,.,.,.,.,.,.,RGS4-Gao HTS=51*
COc1ccc(/C=C(/CC(=O)NCc2ccc(Cl)cc2)c2nc3ccccc3s2)cc1,102,110,12,102,103,14,.,.,.,.,.,.,
Cn1nc(C(F)(F)F)c(-c2ccccc2)c1NC(=O)c1ccco1,?,84,.,82,93,3,.,.,.,.,.,.,
CCCNC(=O)CN1C(=O)NC2(CCCc3cc(OC)ccc32)C1=O (configuration not stated),110,253,17,108,148*[activator],6,.,.,.,.,.,.,RGS4-Gao HTS=108*
O=C(CSc1nc2cc(Cl)ccc2s1)c1ccco1,95,98,8,96,99,15,.,.,.,.,.,.,
CCCCN(CCCC)c1cn[nH]c(=O)c1Cl,16*,9.8*,12,22*,13*,1,0,104,109,109,103,107,
CN(C)C(=O)NC(Nc1ccc(Cl)cc1Cl)C(Cl)(Cl)Cl (configuration not stated),67,17*,18,71,56*,7,2,95,89,89,89,92,RGS4-Gao HTS=71*
Cc1ccc(NC(=O)C2CC(=O)N(Cc3ccccc3)C2)cc1S(=O)(=O)N1CCCCCC1 (configuration not stated),100,99,14,100,104,21,.,.,.,.,.,.,
Cn1c(SCC(=O)NCCN2C(=O)CSC2=O)nnc1-c1ccccc1,213*[activator],130,9,124,107,138*,-1,103,105,103,104,103,RGS4-Gao HTS=124*
CN(C)c1cccc2c(C=C(C#N)C#N)ccc(N(C)C)c12,93,94,16,93,97,13,.,.,.,.,.,.,

# Bioassay records: PubChem BioAssay, NMMLSC
